Results: PubChem BioAssay
Several values for one entry are separate records, joined by “and”; a condition that tells them apart may be missing. Equal values may be shown once.

Target: Carbonic anhydrase 2 (Homo sapiens) (UniProt P00918)
Assay: compounds binding carbonic anhydrase 2 – biochemical, small-molecule microarray, Alexa647-labelled CAII, profiling panel (AID 1122)
Conditions: CAII-A647 binding fluorescence, higher = more signal
In the case of C=CCN(CCCCC)C(=O)C(c1cccs1)N(C(=O)/C=C\C(=O)O)c1ccc(CCO)cc1 (stereo unspecified), the composite z-score is reported as 0.821 and 0.562.
C[C@@H](c1ccccc1)N1C(=O)[C@H]2[C@H]3[C@H](O)[C@H](O)CC(=O)[C@@H]3CC[C@H]2C1=O showed a composite z-score of 0.149.
For CO[C@H]1COC(=O)[C@H](C)NC(=O)CC=C[C@@H](C)[C@H](OC)COC(=O)CC=C[C@@H]1C, the composite z-score was -0.719.
For CCOC(=O)C[C@H]1[C@H](OC(=O)c2ccccc2-c2ccccc2)[C@@H](NC(=O)c2ccccc2)c2cc(OCCCO)ccc2N1C(=O)c1ccc2ccccc2n1, the composite z-score was 0.348 and 0.0749.
In the case of C=CCN(C(=O)C1N(CCOCCO)C(=O)C2C(C(=O)O)C3C=CC21O3)C(C)(C)C (stereo unspecified), the composite z-score is reported as -0.115 and -0.524.
With CCCNC(=O)OC[C@H]1O[C@H](CCON=C(C)CCC(=O)OC[C@H]2O[C@H](C#Cc3ccccc3)C=C[C@@H]2Oc2ccc(C)cc2)C=C[C@@H]1Oc1ccc(OC)cc1 the composite z-score was -0.29.
In the case of CCOC(=O)c1ccc(NC(=O)O[C@H]2[C@H](OC(=O)Nc3ccccc3)[C@H](OC(=O)Nc3ccccc3)[C@@H](OC)O[C@@H]2CO)cc1, the composite z-score is reported as 0.46 and 0.771.
In the case of O=C1NC(=O)C2C1C=CC(C(O)c1ccc([N+](=O)[O-])cc1)N2Nc1ccc(Cl)cc1Cl (stereo unspecified), the composite z-score is reported as 0.483 and 0.751.
For CC(C)=NO[C@@H](C)c1cc(-c2c(C)cc(C)cc2C)no1, the composite z-score was -0.223.
Work on CC(C)=NOCc1ccc(-c2cn([C@@H]3COC[C@H]3O)nn2)cc1 yielded a composite z-score of -0.132.
For C=CC[C@@H](O)c1ccc(O)c2ccccc12, the composite z-score was 0.524 and 0.379.
With C[C@@H]1CC[C@@H](C(=O)O)N[C@H]1c1ccc(-c2ccco2)cc1 the composite z-score was 0.812.
For COC(=O)c1c2oc(c1C(=O)OC)C(=O)N[C@@H](Cc1ccccc1)Cn1cc(nn1)C1(CCCCC1)NC(=O)N[C@H](CO)CC2, the composite z-score was 0.713 and -0.0749.
In the case of C=C[C@@H](OC)[C@H](O)c1ccc(OC)c(O)c1, the composite z-score is reported as -0.189 and 0.232.
In the case of C=CCN(CCCCC)C(=O)C1N(CCCCCCO)C(=O)C2C(C(=O)O)C3C=CC21O3 (stereo unspecified), the composite z-score is reported as 0.85 and 0.83.
With C=CCN(C(=O)C(c1cccs1)N(C(=O)/C=C\C(=O)O)C(C)(C)CO)C(C)(C)C (stereo unspecified) the composite z-score was 0.786 and 0.805.
For Cc1ccc(S(=O)(=O)OC[C@@H]2CN3[C@@H](CC[C@@H](C)[C@@H]3c3ccc(Br)cc3)C(=O)O2)cc1, the composite z-score was 0.11 and 0.427.
With CC(C)[Si]1(C(C)C)OCc2cc(CCCc3cc4c(c(CCc5ccccc5)n3)[Si](C(C)C)(C(C)C)OC4)nc(CCc3ccccc3)c21 the composite z-score was -0.139 and 0.0411.
In the case of C=CCN(Cc1ccccc1)C(=O)C1N(c2c(Cl)cccc2CO)C(=O)C2C(C(=O)O)C3C=CC21O3 (stereo unspecified), the composite z-score is reported as -0.774 and 0.32.
In the case of COc1ccc(-c2ccc3c(n2)CCCN3CC(O)CN2CCCc3nc(-c4ccc(Br)cc4)ccc32)cc1 (stereo unspecified), the composite z-score is reported as 0.491 and 0.44.
In the case of COc1ccc(O[C@H]2C=C[C@@H](c3ccccc3)O[C@@H]2COC(=O)CCC(C)=NO[C@H](C)c2cn([C@H](CO)Cc3ccccc3)nn2)cc1, the composite z-score is reported as -0.11 and -0.114.
With C=CCN1C(=O)[C@]2(O[C@H](CCn3cc(CCO)nn3)[C@@H]([Si](C)(C)c3ccc(OC)cc3)[C@@H]2C)c2cc(N3C(=O)c4cccc5cccc3c45)ccc21 the composite z-score was 0.227 and 0.417.
In the case of C=CCN(CCCCC)C(=O)C(c1cccs1)N(C(=O)/C=C\C(=O)O)c1c(Cl)cccc1CO (stereo unspecified), the composite z-score is reported as 0.91 and 0.768.
For C=C[C@@H](OC)[C@H](O)c1ccc(O)c(F)c1, the composite z-score was 0.881 and -0.182.
For C[N+](C)(C)CCCCNC(=O)[C@@H]1C[C@@H]2C(=O)N[C@@H](CCCC[N+](C)(C)C)C(=O)N2[C@@H]1c1cccc(OCCO)c1, the composite z-score was 0.389 and 0.799.
In the case of C=CC[C@@H](O)c1ccc(OCCO)cc1, the composite z-score is reported as 0.492 and 0.807.
In the case of CCCNC(=O)OC[C@H]1O[C@H](CCON=C(C)CCN2CCc3nc(-c4ccccc4)c(-c4ccccc4)cc3C2)C=C[C@@H]1Oc1ccc(OC)cc1, the composite z-score is reported as -0.0398.

System: not listed separately
Assay: COS7 lysate on small-molecule microarray, probe aHis, 635 nm (AID 1123);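 further: z-score combines 667nm fluorescence intensity with signal-to-noise per printed compound spot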
Conditions: COS7 cell lysate, fluorescence, higher = more signal
With C=C[C@@H](C)[C@H](O)c1ccc(O)c2ccccc12 the composite z-score was 0.294 and -0.0874.
For CCOC(=O)C[C@H]1[C@H](OC(=O)c2ccccc2-c2ccccc2)[C@@H](NC(=O)Cc2ccc(OC)cc2)c2cc(OCCCO)ccc2N1C(=O)c1ccc2ccccc2n1, the composite z-score was 0.411 and 1.57.
In the case of COCn1c2ccccc2c2nnc(C(C)=O)nc21, the composite z-score is reported as -0.0769 and 0.263.
With C[C@@H](ON=C1[C@H]2CCn3c(=O)n(-c4ccccc4)c(=O)n3[C@H]2[C@H](O)[C@@H]2O[C@H]12)c1cn([C@H](CO)Cc2ccccc2)nn1 the composite z-score was 0.392.
For COC(=O)C1=C(C)N(Cc2ccccc2)[C@]23O[C@](C(=O)OC)(C(=O)N2[C@@H]1c1ccccc1)[C@H]1C(=O)N(C)C(=O)[C@H]13, the composite z-score was 0.909 and 0.901.
For C[C@@H]1CC[C@H]2C(=O)N3[C@@H](CC[C@@H](C)[C@@H]3c3ccc(-c4ccco4)cc3)C(=O)N2[C@H]1c1ccc(-c2ccco2)cc1, the composite z-score was 1.12 and 0.0336.
Compound CCOC(=O)NN=C1C[C@@H](O)[C@@H](O)[C@@H]2[C@@H]3C(=O)N(Cc4ccc5c(c4)OCO5)C(=O)[C@@H]3CC[C@@H]12 has a composite z-score of 0.257.
For C=CCN(C(=O)C(c1cccs1)N(C(=O)/C=C\C(=O)O)c1ccc(CCO)cc1)c1ccc(OC)cc1 (stereo unspecified), the composite z-score was -0.416 and -1.29.
With CC(CO)N1C(=O)[C@@H]2C3C(=O)OCCC=C[C@H]3OC23C=CCN(c2ccc(Cl)cc2)C(=O)[C@@H]13 (stereo partly specified) the composite z-score was -0.31 and 0.287.
In the case of C#CCN1C(/C=C/c2ccccc2)C(=O)OC[C@H]1c1ccccc1 (stereo partly specified), the composite z-score is reported as 0.096 and 0.45.
In the case of C[C@@H]1CN2[C@@H](CC[C@@H](C)[C@@H]2c2ccc(Br)cc2)C(=O)O1, the composite z-score is reported as -0.513 and 0.437.
In the case of C=CCN(C(=O)C(c1cccs1)N(CCOCCO)C(=O)/C=C\C(=O)O)c1ccc(OC)cc1 (stereo unspecified), the composite z-score is reported as -0.718 and -1.36.
For C=CCN(CCCCC)C(=O)C(c1cccs1)N(C(=O)/C=C\C(=O)O)c1ccc(CCO)cc1 (stereo unspecified), the composite z-score was 0.455 and -0.0142.
C[C@@H](c1ccccc1)N1C(=O)[C@H]2[C@H]3[C@H](O)[C@H](O)CC(=O)[C@@H]3CC[C@H]2C1=O showed a composite z-score of 0.438.
Work on CO[C@H]1COC(=O)[C@H](C)NC(=O)CC=C[C@@H](C)[C@H](OC)COC(=O)CC=C[C@@H]1C yielded a composite z-score of -0.705.
For CCOC(=O)C[C@H]1[C@H](OC(=O)c2ccccc2-c2ccccc2)[C@@H](NC(=O)c2ccccc2)c2cc(OCCCO)ccc2N1C(=O)c1ccc2ccccc2n1, the composite z-score was 0.25 and 0.958.
With C=CCN(C(=O)C1N(CCOCCO)C(=O)C2C(C(=O)O)C3C=CC21O3)C(C)(C)C (stereo unspecified) the composite z-score was -0.717 and -1.47.
For CCCNC(=O)OC[C@H]1O[C@H](CCON=C(C)CCC(=O)OC[C@H]2O[C@H](C#Cc3ccccc3)C=C[C@@H]2Oc2ccc(C)cc2)C=C[C@@H]1Oc1ccc(OC)cc1, the composite z-score was -0.324.
With CCOC(=O)c1ccc(NC(=O)O[C@H]2[C@H](OC(=O)Nc3ccccc3)[C@H](OC(=O)Nc3ccccc3)[C@@H](OC)O[C@@H]2CO)cc1 the composite z-score was 2.66 and 2.3.
With O=C1NC(=O)C2C1C=CC(C(O)c1ccc([N+](=O)[O-])cc1)N2Nc1ccc(Cl)cc1Cl (stereo unspecified) the composite z-score was 2.95 and 2.03.
Compound CC(C)=NO[C@@H](C)c1cc(-c2c(C)cc(C)cc2C)no1 has a composite z-score of -0.177.
Compound CC(C)=NOCc1ccc(-c2cn([C@@H]3COC[C@H]3O)nn2)cc1 has a composite z-score of 0.355.
In the case of C=CC[C@@H](O)c1ccc(O)c2ccccc12, the composite z-score is reported as 1.18 and 1.3.
For C[C@@H]1CC[C@@H](C(=O)O)N[C@H]1c1ccc(-c2ccco2)cc1, the composite z-score was 0.01.
With COC(=O)c1c2oc(c1C(=O)OC)C(=O)N[C@@H](Cc1ccccc1)Cn1cc(nn1)C1(CCCCC1)NC(=O)N[C@H](CO)CC2 the composite z-score was 1.72 and 0.833.
With C=C[C@@H](OC)[C@H](O)c1ccc(OC)c(O)c1 the composite z-score was -0.0302 and 0.043.
With C=CCN(CCCCC)C(=O)C1N(CCCCCCO)C(=O)C2C(C(=O)O)C3C=CC21O3 (stereo unspecified) the composite z-score was 0.66 and 0.309.
In the case of C=CCN(C(=O)C(c1cccs1)N(C(=O)/C=C\C(=O)O)C(C)(C)CO)C(C)(C)C (stereo unspecified), the composite z-score is reported as 0.414 and 0.831.
In the case of Cc1ccc(S(=O)(=O)OC[C@@H]2CN3[C@@H](CC[C@@H](C)[C@@H]3c3ccc(Br)cc3)C(=O)O2)cc1, the composite z-score is reported as -0.0886 and 0.315.
In the case of CC(C)[Si]1(C(C)C)OCc2cc(CCCc3cc4c(c(CCc5ccccc5)n3)[Si](C(C)C)(C(C)C)OC4)nc(CCc3ccccc3)c21, the composite z-score is reported as 0.002 and 0.081.
With C=CCN(Cc1ccccc1)C(=O)C1N(c2c(Cl)cccc2CO)C(=O)C2C(C(=O)O)C3C=CC21O3 (stereo unspecified) the composite z-score was -0.908 and -0.629.
For COc1ccc(-c2ccc3c(n2)CCCN3CC(O)CN2CCCc3nc(-c4ccc(Br)cc4)ccc32)cc1 (stereo unspecified), the composite z-score was -0.0214 and 0.91.
In the case of COc1ccc(O[C@H]2C=C[C@@H](c3ccccc3)O[C@@H]2COC(=O)CCC(C)=NO[C@H](C)c2cn([C@H](CO)Cc3ccccc3)nn2)cc1, the composite z-score is reported as 0.167 and -0.0458.
In the case of C=CCN1C(=O)[C@]2(O[C@H](CCn3cc(CCO)nn3)[C@@H]([Si](C)(C)c3ccc(OC)cc3)[C@@H]2C)c2cc(N3C(=O)c4cccc5cccc3c45)ccc21, the composite z-score is reported as 1.88 and 0.772.
In the case of C=CCN(CCCCC)C(=O)C(c1cccs1)N(C(=O)/C=C\C(=O)O)c1c(Cl)cccc1CO (stereo unspecified), the composite z-score is reported as -0.774 and -0.96.
In the case of C=C[C@@H](OC)[C@H](O)c1ccc(O)c(F)c1, the composite z-score is reported as -0.385 and -0.626.
For C[N+](C)(C)CCCCNC(=O)[C@@H]1C[C@@H]2C(=O)N[C@@H](CCCC[N+](C)(C)C)C(=O)N2[C@@H]1c1cccc(OCCO)c1, the composite z-score was 1.19 and 2.25.
In the case of C=CC[C@@H](O)c1ccc(OCCO)cc1, the composite z-score is reported as -0.638 and -0.478.
In the case of CCCNC(=O)OC[C@H]1O[C@H](CCON=C(C)CCN2CCc3nc(-c4ccccc4)c(-c4ccccc4)cc3C2)C=C[C@@H]1Oc1ccc(OC)cc1, the composite z-score is reported as 0.73.
